# Molecular target: Solute carrier family 2, facilitated glucose transporter member 1 (Homo sapiens) (UniProt P11166)
# Assay: ST_JUDE_LEISH: Cytotoxicity at 2uM final concentration against transgenic Leishmania Mexicana promastigotes LmGLUT1 that are glucose transport deficient and complemented with the human glucose transporter GLUT1. Activity is measured by DNA content using SYBR green in vitro
# Type: functional
# Solute carrier family 2, facilitated glucose transporter member 1 (Homo sapiens), sequence (P11166 whole entry): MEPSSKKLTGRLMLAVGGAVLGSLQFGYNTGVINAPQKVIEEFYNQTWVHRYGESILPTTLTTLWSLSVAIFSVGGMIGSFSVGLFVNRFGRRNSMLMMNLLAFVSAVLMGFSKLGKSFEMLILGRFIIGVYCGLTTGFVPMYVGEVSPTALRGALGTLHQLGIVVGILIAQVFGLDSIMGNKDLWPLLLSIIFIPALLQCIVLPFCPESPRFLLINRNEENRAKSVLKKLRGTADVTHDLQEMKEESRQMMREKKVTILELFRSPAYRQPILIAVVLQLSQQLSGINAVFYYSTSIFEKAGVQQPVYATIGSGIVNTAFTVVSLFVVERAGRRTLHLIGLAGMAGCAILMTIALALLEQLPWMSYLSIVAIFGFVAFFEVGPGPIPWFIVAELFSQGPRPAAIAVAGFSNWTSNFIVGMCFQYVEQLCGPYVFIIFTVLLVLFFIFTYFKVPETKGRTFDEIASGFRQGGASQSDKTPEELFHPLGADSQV
row,Compound,inhibition
1,CCN(CC)CCN(CCN(CC)CC)c1ccc(-c2nc3cc(Cl)c(Cl)cc3[nH]2)cc1,15.8%
2,CC(C)(C)c1ccc(CN2CCCCC(NC(=O)c3cc(-c4cccc(Cl)c4)cs3)C2)cc1 (stereo not given),-0.16%
3,CCc1n[nH]c(C(=O)NC2CCN(CC3(c4ccc(OC)cc4)CCCCC3)CC2)c1C,3.43%
4,COc1ccccc1-c1ccc2nnc(SCC(=O)Nc3ccc4c(c3)OCCO4)n2n1,4.56%
5,CC(=O)Nc1ccc(S(=O)(=O)Nc2c(C)cc(Cc3cnc(N)nc3N)cc2C)cc1,-0.22%
6,CNCCCNc1ccnc2cc(Cl)ccc12,3.07%
7,O=C(Nc1cccc(-c2cccc(-c3nc4cc(C(F)(F)F)ccc4[nH]3)c2)c1)c1cccnc1,0.56%
8,C=CCOC(=O)N1CCC(CNCc2ccc(-c3ccc(-c4nc5cc(C(F)(F)F)ccc5[nH]4)cc3)cc2)C1 (stereo not given),3.5%
9,COc1ccc2nccc(N3C[C@H]4C[C@@H]3CN4CCNCc3ccc4c(n3)NC(=O)CS4)c2n1,-0.98%
10,c1cc(CNCCc2ccncc2)cc(-c2csc(-c3nc4ccccc4[nH]3)c2)c1,0.51%
11,O=C(NC1CCCCC1)N(Cc1ccc(-c2cccc(CNC3CCCC3)c2)cc1)C1CCN(Cc2ccccc2)CC1,6.18%
12,O=C(C=Cc1cccs1)Nc1ccc(-c2nc3ccccc3[nH]2)cc1,1.65%
13,O=S(=O)(Nc1cccc(CCN2CCC(N3CCCCC3)CC2)c1)c1ccc2c(c1)OCCO2,1.3%
14,COc1cc(C(=O)N2CCOC(CCN3CCC(c4ccc(Cl)cc4)CC3)(c3ccc(Cl)c(Cl)c3)C2)cc(OC)c1OC (stereo not given),12.4%
15,CC[C@@]1(O)C(=O)OCc2c1cc1n(c2=O)Cc2c-1nc1cc3c(cc1c2CN1CCN(C)CC1)OCCO3,7.46%

# From ChEMBL document CHEMBL3433997, “St. Jude Leishmania screening dataset” (2016)
